Here are results for 8 compounds from PubChem BioAssay (NCI).

Compounds without any hit were thinned out: in the full panel of roughly 83,000, 20% have a hit.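 Plates (96-well) were seeded with cells, treated with compound at one concentration, and incubated for 48 hours before percent growth was determined.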 A number with no mark means an inactive call. Active and inactive are the calls of the source. How the source made its calls: active means growth percent below 10; inactive means the rest.

Among the test systems are SR leukemia; RPMI-8226 leukemia; OVCAR-8 ovarian; OVCAR-5 ovarian; OVCAR-4 ovarian; SK-OV-3 ovarian; IGROV1 ovarian; OVCAR-3 ovarian; HS 578T breast; NCI/ADR-RES ovarian; T-47D breast; BT-549 breast; MDA-MB-435 melanoma; SW-620 colon; MCF7 breast; HCT-116 colon; HCC-2998 colon; KM12 colon.
What all share (experiment): NCI-60 one-dose screen, 48 h (100 = growth as untreated, 0 = no growth, -100 = all killed)
Conditions in all cases: 10 µM unless noted

With `COc1ccc(C2=NN(C=O)C(c3ccc(Oc4nc5c(c(=O)n(C)c(=O)n5C)n4C)c(OC)c3)C2)cc1` (centres undefined), the growth in the test on SR leukemia is 83.9%; in the test with RPMI-8226 leukemia, 79.6%; with OVCAR-8 ovarian, 85.2%; in the test on OVCAR-5 ovarian it was 96.6%; with OVCAR-4 ovarian, 72.3%; in the test on SK-OV-3 ovarian, 114%. For the same compound, the growth with IGROV1 ovarian was 87.7%; in the test with OVCAR-3 ovarian it was 101%; in the test on HS 578T breast, 89.6%; in the test with NCI/ADR-RES ovarian, 63.4%; with T-47D breast, 75.5%; in the test with BT-549 breast, 96.9%. Besides, the growth with MDA-MB-435 melanoma is 61.2%; with SW-620 colon, 104%; in the test with MCF7 breast it was 77.1%; in the test on HCT-116 colon, 83%; with HCC-2998 colon, 82.3%; in the test on KM12 colon it was 87.5%.

Regarding `C=CCn1c(SCC(=O)Nc2ccc(C(=O)/C=C/c3ccc(Cl)cc3)cc2)nnc1-c1ccccc1`, the growth in the test with SR leukemia is 82.5%; with RPMI-8226 leukemia, -16% (active); in the test on OVCAR-8 ovarian, 102%; in the test with OVCAR-5 ovarian, 95.3%; in the test on OVCAR-4 ovarian, 85.2%; in the test with SK-OV-3 ovarian it was 98.2%. In addition, the growth in the test on IGROV1 ovarian is 89.1%; in the test on OVCAR-3 ovarian it was 90.2%; in the test with HS 578T breast it was 111%; in the test with NCI/ADR-RES ovarian it was 93.7%; in the test on T-47D breast, 73%; with BT-549 breast, 71.3%. Besides, the growth in the test with MDA-MB-435 melanoma was 77.5%; with SW-620 colon, 98.4%; with MCF7 breast, 24.4%; with HCT-116 colon, -78.6% (active); in the test with HCC-2998 colon, 96.4%; in the test on KM12 colon, 85.2%.

For `COc1ccccc1/C=C/C1=C(C)CCC(c2ccccc2OC)C1C` (centres undefined), the growth in the test with SR leukemia is -13.2% (active); in the test on RPMI-8226 leukemia, -4.33% (active); with OVCAR-8 ovarian, 19.7%; in the test on OVCAR-5 ovarian, 28.9%; with OVCAR-4 ovarian it was 42.7%; with SK-OV-3 ovarian, 33.4%. For the same compound, the growth is -48.7% (active) with IGROV1 ovarian; -21.6% (active) in the test on OVCAR-3 ovarian; 11.1% with HS 578T breast; 18% in the test with NCI/ADR-RES ovarian; 61.9% in the test on T-47D breast; -16.3% (active) in the test on BT-549 breast. The growth was -3.28% (active) in the test with MDA-MB-435 melanoma; 18.2% in the test on SW-620 colon; 7.88% (active) in the test on MCF7 breast; 2.8% (active) in the test on HCT-116 colon; -12.5% (active) in the test on HCC-2998 colon; 6.67% (active) in the test with KM12 colon.

For the compound `NC(=N\N=C/c1ccc(Cl)cc1Cl)/C(N)=N\N=C/c1ccc(Cl)cc1Cl`, the growth in the test with SR leukemia is 51.1%; in the test on RPMI-8226 leukemia it was 62.2%; in the test with OVCAR-8 ovarian, 76.6%; with OVCAR-5 ovarian it was 71.6%; in the test with OVCAR-4 ovarian, -34% (active); in the test with SK-OV-3 ovarian it was 9.34% (active). Moreover, the growth in the test on IGROV1 ovarian was 15.8%; in the test on OVCAR-3 ovarian, 21.5%; with HS 578T breast, 33.2%; in the test with NCI/ADR-RES ovarian, 82.3%; in the test with T-47D breast it was 10.8%; in the test on BT-549 breast, 111%. For the same compound, the growth is 82.6% in the test with MDA-MB-435 melanoma; 63.4% with SW-620 colon; 87% with MCF7 breast; 21.9% with HCT-116 colon; 88.8% in the test with HCC-2998 colon; 84% in the test on KM12 colon.

Take `COc1cccc(CNc2nnc(C)c(C)n2)c1O`: the growth in the test with SR leukemia was 102%; in the test on RPMI-8226 leukemia, 100%; in the test with OVCAR-8 ovarian it was 99.2%; in the test with OVCAR-5 ovarian, 108%; with OVCAR-4 ovarian, 103%; in the test on SK-OV-3 ovarian, 87%. Further, the growth was 107% in the test on IGROV1 ovarian; 110% in the test on OVCAR-3 ovarian; 108% in the test with HS 578T breast; 104% with NCI/ADR-RES ovarian; 94% in the test on T-47D breast; 101% with BT-549 breast. In addition, the growth with MDA-MB-435 melanoma was 111%; in the test on SW-620 colon, 109%; with MCF7 breast, 97.3%; in the test on HCT-116 colon, 100%; with HCC-2998 colon, 96.4%; with KM12 colon it was 107%.

For the compound `Cc1ccc(-c2nc(C#N)c(S(=O)(=O)n3nc(C)cc3N)o2)cc1`, the growth in the test with SR leukemia was -25.8% (active); in the test with RPMI-8226 leukemia it was 46.5%; in the test with OVCAR-8 ovarian it was 87.2%; in the test with OVCAR-5 ovarian, 99.8%; in the test on OVCAR-4 ovarian, 111%; in the test with SK-OV-3 ovarian it was 108%. In addition, the growth in the test on IGROV1 ovarian was 80.8%; in the test on OVCAR-3 ovarian it was 54.3%; in the test with HS 578T breast, 103%; with NCI/ADR-RES ovarian it was 98.5%; with T-47D breast it was 55.2%; with BT-549 breast, 80.4%. The growth is 96.2% with MDA-MB-435 melanoma; 15% in the test with SW-620 colon; 88.2% with MCF7 breast; 65.5% in the test on HCT-116 colon; 110% in the test with HCC-2998 colon; 92.8% in the test with KM12 colon.

With `CCCCCN(CCCCC)CC(O)c1c(Cl)ccc2ccccc12` (centres undefined), the growth with SR leukemia is 32.9%; in the test with RPMI-8226 leukemia, 66.2%; with OVCAR-8 ovarian, 87.5%; in the test with OVCAR-5 ovarian, 65.8%; in the test on OVCAR-4 ovarian it was 79.5%; in the test with SK-OV-3 ovarian, 93.6%. The growth in the test with IGROV1 ovarian is 63%; in the test with OVCAR-3 ovarian, 90.7%; with HS 578T breast it was 80%; in the test with NCI/ADR-RES ovarian, 77.8%; in the test with T-47D breast it was 69%; in the test with BT-549 breast, 105%. Moreover, the growth in the test with MDA-MB-435 melanoma is 84.2%; in the test with SW-620 colon, 46.1%; in the test with MCF7 breast, 72.2%; in the test on HCT-116 colon it was 37.2%; in the test with HCC-2998 colon, 70.8%; in the test on KM12 colon it was 75.9%.

On to `CCN(CC)CCN1C(=O)c2c(c(C)c3c(oc4cc(OC)ccc43)c2C)C1=O`, for which the growth with SR leukemia is 29.3%; with RPMI-8226 leukemia, 88.1%; with OVCAR-8 ovarian it was 90.6%; in the test with OVCAR-5 ovarian it was 94.2%; in the test with OVCAR-4 ovarian it was 73.8%; in the test with SK-OV-3 ovarian it was 115%. Moreover, the growth in the test on IGROV1 ovarian is 42.2%; in the test with OVCAR-3 ovarian, 112%; in the test on HS 578T breast it was 118%; in the test on NCI/ADR-RES ovarian, 86.2%; with T-47D breast it was 104%; in the test on BT-549 breast it was 98.2%. Also, the growth in the test on MDA-MB-435 melanoma is 95.6%; in the test with SW-620 colon, 96.3%; in the test on MCF7 breast it was -8.69% (active); in the test with HCT-116 colon it was 94.1%; in the test with HCC-2998 colon it was 103%; in the test on KM12 colon, 102%.
